Measurements taken from the supplement of paper PMC11732987, “Enantioselective OTUD7B fragment discovery through chemoproteomics screening and high-throughput optimisation” (Communications Chemistry, 2025).

How the values were obtained:
Experiment in all cases: log2 ratio of Biotin-Ahx-Ub-VS probe labelling (fragment/DMSO); higher = less target engagement (more negative = stronger competition), active = hit call of the paper (q ≤ 0.05, log2 ratio ≤ -1)
Settings in all cases: compound concentration: 200 uM; treatment time: 3 h
USP34 = USP34 (UniProt Q70CQ2)
Chain of USP34 (Q70CQ2 whole entry, the tested form may be a part): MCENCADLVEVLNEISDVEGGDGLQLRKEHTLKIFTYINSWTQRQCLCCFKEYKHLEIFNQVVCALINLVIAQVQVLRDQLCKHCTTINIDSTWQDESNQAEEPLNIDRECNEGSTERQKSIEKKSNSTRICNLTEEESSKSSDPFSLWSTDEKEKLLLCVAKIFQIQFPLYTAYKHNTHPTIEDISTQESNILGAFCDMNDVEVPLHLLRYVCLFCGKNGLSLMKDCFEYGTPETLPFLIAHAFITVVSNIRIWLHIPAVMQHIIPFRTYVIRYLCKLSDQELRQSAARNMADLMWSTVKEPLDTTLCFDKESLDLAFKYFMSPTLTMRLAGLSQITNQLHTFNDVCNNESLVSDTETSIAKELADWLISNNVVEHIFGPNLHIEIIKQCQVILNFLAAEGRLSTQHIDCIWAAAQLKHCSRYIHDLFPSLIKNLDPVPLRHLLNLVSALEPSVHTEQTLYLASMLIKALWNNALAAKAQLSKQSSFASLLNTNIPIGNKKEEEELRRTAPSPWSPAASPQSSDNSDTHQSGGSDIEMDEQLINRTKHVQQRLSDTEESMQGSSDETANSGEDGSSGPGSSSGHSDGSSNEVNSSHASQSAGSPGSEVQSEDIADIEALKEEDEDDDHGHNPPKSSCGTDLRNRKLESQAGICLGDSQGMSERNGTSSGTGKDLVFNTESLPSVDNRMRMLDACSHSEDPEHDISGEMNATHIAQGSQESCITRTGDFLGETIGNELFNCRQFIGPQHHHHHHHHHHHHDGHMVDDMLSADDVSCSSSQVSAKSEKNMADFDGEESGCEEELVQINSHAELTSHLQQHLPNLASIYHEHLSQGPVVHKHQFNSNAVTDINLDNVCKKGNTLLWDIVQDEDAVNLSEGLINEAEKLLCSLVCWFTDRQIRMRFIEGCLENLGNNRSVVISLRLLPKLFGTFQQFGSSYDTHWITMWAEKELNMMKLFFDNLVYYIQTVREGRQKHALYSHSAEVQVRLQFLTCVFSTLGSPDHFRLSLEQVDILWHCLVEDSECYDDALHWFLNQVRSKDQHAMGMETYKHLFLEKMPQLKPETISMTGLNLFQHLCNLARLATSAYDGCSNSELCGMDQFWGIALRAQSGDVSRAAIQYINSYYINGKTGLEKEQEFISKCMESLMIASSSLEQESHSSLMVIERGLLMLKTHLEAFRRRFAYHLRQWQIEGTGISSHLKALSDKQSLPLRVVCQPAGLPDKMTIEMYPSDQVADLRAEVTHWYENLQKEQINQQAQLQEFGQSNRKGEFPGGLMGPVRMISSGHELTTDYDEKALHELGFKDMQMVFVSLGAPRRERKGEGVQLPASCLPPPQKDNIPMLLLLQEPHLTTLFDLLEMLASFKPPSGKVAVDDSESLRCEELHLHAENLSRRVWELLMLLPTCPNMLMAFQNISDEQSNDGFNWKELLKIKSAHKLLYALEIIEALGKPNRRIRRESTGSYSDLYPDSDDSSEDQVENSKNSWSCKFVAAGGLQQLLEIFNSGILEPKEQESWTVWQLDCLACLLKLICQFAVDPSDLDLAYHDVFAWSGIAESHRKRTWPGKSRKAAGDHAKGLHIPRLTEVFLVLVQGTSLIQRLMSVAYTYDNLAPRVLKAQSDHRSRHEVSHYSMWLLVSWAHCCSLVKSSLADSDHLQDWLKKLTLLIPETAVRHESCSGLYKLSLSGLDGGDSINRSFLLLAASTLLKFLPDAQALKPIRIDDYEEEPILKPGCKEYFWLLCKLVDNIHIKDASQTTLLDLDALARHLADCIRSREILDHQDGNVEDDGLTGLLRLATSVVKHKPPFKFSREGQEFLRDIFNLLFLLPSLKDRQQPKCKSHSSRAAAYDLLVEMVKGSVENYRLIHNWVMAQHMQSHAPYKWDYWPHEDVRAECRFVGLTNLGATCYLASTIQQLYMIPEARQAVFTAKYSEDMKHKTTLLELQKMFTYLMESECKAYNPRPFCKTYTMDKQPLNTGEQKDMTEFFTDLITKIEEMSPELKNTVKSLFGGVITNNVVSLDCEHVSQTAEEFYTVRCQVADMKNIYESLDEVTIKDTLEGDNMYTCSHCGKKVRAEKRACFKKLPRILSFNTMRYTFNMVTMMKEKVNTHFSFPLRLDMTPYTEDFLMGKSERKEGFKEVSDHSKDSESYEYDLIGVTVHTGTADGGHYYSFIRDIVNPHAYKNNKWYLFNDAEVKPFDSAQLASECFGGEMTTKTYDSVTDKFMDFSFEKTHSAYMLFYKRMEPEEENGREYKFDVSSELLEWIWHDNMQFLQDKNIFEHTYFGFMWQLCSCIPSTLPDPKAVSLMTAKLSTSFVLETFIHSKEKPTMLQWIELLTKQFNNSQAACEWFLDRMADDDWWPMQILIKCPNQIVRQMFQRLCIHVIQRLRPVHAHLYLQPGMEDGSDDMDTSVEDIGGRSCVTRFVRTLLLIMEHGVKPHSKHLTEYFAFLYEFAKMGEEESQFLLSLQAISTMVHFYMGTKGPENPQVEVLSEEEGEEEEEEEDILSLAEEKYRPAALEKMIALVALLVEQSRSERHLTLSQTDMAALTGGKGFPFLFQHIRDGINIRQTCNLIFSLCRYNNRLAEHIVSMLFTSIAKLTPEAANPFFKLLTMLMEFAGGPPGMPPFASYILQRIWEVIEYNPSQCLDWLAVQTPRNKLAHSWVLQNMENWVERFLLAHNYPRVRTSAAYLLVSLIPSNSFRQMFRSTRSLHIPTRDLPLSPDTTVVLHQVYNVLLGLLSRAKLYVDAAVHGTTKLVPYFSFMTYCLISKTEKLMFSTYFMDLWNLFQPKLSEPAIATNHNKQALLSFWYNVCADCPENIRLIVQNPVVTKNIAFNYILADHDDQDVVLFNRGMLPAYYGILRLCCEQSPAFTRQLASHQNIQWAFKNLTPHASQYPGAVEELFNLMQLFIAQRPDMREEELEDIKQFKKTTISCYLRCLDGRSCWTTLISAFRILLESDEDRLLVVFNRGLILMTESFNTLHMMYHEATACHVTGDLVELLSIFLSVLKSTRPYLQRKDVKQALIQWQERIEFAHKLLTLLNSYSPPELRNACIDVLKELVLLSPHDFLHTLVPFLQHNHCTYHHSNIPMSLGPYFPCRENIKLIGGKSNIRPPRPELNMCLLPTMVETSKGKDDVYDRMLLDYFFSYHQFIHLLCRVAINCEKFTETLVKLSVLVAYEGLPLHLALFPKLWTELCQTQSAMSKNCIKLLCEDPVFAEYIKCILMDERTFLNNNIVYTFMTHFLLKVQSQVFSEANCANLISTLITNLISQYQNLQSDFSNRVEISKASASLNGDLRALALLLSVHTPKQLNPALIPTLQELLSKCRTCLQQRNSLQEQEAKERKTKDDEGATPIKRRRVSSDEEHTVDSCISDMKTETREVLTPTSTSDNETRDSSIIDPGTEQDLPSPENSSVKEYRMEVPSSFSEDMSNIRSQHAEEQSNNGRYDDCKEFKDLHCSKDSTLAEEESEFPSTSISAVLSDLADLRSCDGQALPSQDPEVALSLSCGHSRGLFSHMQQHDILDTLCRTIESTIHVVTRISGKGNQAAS
Procedure, shortened: (§1)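 The table lists average log2 ratios of fragment over vehicle, from an unpaired t-test on global-median-normalised Spectronaut label-free quantities. Proteins with ≥2 unique peptides were used. Samples were HEK293T lysate (495 µg) treated in triplicate with fragment at 200 µM or vehicle for 3 h, then with Biotin-Ahx-Ub-VS (0.5 µM final) for 1 h, with labelled DUBs NeutrAvidin-enriched and run by diaPASEF LC-MS/MS.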

USP36 = target: T1, USP36 (UniProt Q9P275)
T1 sequence (whole entry): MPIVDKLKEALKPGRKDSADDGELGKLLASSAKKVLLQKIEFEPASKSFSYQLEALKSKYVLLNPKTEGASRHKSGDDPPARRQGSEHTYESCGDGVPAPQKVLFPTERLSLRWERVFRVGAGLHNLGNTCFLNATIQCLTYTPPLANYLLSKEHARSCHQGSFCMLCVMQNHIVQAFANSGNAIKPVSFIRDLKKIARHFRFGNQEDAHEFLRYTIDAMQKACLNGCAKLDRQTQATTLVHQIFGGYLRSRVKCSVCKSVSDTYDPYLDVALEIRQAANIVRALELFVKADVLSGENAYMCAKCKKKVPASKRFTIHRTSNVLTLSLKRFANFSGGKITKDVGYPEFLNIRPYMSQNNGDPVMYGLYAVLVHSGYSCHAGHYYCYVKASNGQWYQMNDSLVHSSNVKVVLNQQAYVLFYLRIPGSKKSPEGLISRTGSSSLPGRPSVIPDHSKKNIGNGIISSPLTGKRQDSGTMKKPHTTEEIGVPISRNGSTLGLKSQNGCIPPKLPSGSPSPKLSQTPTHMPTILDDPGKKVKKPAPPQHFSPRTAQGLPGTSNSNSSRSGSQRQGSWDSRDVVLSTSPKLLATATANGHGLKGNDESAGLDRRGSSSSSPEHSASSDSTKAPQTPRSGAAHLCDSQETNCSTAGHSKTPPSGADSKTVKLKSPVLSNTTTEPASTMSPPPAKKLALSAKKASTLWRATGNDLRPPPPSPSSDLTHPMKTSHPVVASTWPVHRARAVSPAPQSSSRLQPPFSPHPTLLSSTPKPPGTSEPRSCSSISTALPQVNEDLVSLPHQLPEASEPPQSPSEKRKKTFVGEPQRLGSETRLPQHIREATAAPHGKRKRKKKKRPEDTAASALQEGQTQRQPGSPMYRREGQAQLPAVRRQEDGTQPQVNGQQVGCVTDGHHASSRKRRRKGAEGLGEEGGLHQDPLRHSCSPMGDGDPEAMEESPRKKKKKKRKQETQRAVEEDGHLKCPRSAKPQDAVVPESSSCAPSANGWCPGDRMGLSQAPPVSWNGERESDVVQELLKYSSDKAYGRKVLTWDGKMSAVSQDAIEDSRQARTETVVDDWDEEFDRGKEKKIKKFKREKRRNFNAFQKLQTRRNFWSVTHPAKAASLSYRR
Procedure, shortened: as §1

USP38 = target: T2, USP38 (UniProt Q8NB14)
T2 sequence (whole entry): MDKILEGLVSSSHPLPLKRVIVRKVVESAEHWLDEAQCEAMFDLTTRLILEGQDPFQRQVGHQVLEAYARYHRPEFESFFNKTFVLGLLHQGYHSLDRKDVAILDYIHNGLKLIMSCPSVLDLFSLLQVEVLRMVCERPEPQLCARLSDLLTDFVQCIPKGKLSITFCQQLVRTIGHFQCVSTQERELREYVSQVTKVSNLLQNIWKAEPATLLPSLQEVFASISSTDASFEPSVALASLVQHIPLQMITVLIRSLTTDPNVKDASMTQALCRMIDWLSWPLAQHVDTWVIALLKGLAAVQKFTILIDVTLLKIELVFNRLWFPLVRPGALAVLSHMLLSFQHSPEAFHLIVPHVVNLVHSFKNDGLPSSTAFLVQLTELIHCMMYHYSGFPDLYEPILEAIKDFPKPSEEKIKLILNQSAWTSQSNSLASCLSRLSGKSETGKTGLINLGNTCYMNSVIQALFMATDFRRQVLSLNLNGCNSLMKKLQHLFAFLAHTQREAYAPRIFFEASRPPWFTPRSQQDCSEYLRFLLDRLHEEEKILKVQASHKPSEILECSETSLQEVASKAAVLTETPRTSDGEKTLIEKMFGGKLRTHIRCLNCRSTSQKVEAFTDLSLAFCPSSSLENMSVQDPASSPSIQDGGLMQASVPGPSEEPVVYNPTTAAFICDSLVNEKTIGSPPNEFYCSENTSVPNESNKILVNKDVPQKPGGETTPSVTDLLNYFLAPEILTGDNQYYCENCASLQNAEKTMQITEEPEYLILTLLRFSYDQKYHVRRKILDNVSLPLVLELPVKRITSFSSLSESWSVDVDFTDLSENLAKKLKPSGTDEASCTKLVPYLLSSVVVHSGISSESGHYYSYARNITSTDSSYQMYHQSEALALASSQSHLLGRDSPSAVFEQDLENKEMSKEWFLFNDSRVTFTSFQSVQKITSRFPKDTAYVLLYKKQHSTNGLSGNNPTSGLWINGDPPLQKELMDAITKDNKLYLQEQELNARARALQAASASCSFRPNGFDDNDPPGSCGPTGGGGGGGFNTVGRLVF
Procedure, shortened: as §1

USP39 = target: T3, USP39 (UniProt Q53GS9)
T3 sequence (whole entry): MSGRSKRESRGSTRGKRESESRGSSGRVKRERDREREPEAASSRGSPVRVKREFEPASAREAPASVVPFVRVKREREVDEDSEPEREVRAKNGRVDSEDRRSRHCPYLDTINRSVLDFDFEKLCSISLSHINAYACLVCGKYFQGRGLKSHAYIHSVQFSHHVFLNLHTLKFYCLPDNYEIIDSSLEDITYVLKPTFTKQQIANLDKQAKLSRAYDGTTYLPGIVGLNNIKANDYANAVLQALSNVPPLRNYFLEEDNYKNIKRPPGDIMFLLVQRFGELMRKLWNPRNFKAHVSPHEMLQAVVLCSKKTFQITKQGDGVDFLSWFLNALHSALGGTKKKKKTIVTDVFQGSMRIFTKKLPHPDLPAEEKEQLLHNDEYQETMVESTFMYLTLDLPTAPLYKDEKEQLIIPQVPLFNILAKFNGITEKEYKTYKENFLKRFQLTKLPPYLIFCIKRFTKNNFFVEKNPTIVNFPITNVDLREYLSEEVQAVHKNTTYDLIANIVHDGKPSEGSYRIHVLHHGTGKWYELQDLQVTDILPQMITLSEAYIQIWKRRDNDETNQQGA
Procedure, shortened: as §1

USP4 = target: T4, USP4 (UniProt Q13107)
T4 sequence (whole entry): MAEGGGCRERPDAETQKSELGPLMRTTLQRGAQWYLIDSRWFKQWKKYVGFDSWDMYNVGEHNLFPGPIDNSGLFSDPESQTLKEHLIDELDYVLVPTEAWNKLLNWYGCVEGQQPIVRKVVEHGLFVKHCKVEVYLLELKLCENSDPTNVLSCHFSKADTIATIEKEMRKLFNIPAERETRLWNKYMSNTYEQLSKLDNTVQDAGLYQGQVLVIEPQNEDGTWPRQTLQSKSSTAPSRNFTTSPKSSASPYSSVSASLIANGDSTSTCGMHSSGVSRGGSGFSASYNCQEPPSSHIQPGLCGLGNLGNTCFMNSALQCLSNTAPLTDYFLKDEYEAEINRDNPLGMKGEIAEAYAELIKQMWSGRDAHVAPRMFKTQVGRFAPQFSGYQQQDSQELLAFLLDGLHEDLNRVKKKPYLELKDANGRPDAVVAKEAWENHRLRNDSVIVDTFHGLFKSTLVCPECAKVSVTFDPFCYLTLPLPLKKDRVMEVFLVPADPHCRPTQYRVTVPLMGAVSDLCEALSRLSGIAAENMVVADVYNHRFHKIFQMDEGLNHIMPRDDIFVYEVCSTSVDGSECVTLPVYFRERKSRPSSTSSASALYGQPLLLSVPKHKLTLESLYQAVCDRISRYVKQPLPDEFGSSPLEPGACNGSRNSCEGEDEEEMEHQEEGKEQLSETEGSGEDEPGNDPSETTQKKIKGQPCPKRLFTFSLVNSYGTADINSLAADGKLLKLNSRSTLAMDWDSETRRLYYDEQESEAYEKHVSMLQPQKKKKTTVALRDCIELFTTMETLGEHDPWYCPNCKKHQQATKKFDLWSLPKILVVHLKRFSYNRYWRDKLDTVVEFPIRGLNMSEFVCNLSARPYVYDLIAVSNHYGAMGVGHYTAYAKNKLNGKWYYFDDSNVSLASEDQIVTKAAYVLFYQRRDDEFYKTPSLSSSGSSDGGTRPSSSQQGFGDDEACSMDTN
Procedure, shortened: as §1

Measured: log2 ratio of Biotin-Ahx-Ub-VS probe labelling

O=C(CCl)NC1CCS(=O)(=O)c2ccccc21 (stereo not given)
inactive: USP34 -0.0259 | USP36 -0.0862 | USP38 -0.432 | USP39 -0.117 | USP4 -0.0115
